High-throughput results as filed in PubChem.
Shown are actives, neighbours in structure and some others; about 4.2% of the full set was active somewhere.
NLRP3 yeast inh: blocks the NALP3 inflammasome reconstituted in yeast. Yeast reconstituted NLRP3/ASC/caspase-1, beta-gal luminescence, 24 h. inhibition, % at 10 µM. 330,000 tested, 0.39% active. AID 2825;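 active = inhibition of 50% or more; inactive = inhibition below 50%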;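 note: plate controls were induced DMSO wells for no effect and uninduced yeast grown without galactose for full effect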
TIM10 inh: inhibits growth of TIM10 yeast strain; inhibition, % at 10 µM; 330,000 tested, 1.4% active; S. cerevisiae TIM10 strain growth, BacTiter-Glo luminescence, 24 h; AID 463195;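 active = inhibition of 40% or more at the single tested concentration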;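 note: wild-type TIM10 isogenic control strain grown at permissive 25 °C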
tim10-1 inh: tim10-1 yeast growth inhibition | 330,000 tested, 2.2% active | S. cerevisiae tim10-1 ts strain growth, BacTiter-Glo, 24 h | inhibition, % at 20 µM;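 active = inhibition of at least 40%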;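 note: mutant grown at 25 °C; 0% = DMSO wells with yeast and 100% = wells holding no yeast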
tim23-1 inh: growth inhibitors of tim23-1 mutant yeast; AID 463212; S. cerevisiae tim23-1 growth, BacTiter-Glo luminescence, 24 h; inhibition, % at 20 µM; 330,000 tested, 1.3% active;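 active = growth inhibition of the mutant yeast at or above 50%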;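 note: temperature-sensitive mutant grown at 25 °C; plate controls were DMSO-treated mutant yeast for no effect and medium wells lacking yeast for full effect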
PfHsp90 yeast 2: reduces growth (ATP signal) of yeast expressing P. falciparum Hsp90; S. cerevisiae expressing PfHsp90, BacTiter-Glo ATP, 48 h; yeast lacking PDR1 and PDR3 efflux regulators; inhibition, % at 9.4 µM; 310,000 tested, 0.32% active;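 active = every replicate shows inhibition above about 80%, whatever the replicate mean, limit read from the data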;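 note: 0% = DMSO neutral controls and 100% = 20 µM radicicol positive controls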
NALP1 inh: blocks the NALP1 inflammasome reconstituted in yeast | S. cerevisiae NALP1/ASC/caspase-1 growth, X-gal OD620, 72 h | inhibition, % at 10 µM | 280,000 tested, 0.61% active | AID 2071; in the data active = inhibition mostly above about 24%, no sharp cut-off; inactive = mostly below about 32%
tim10-1 confirm: confirmation of tim10-1 mutant yeast growth inhibitors; inhibition, % at 20 µM; AID 463213; 7,400 tested, 56% active; S. cerevisiae tim10-1 ts strain growth, BacTiter-Glo, 24 h; shares compounds with tim10-1 inh;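 active = inhibition of yeast growth at or above a set limit in either of two repeat tests at 20 µM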;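 note: tim10-1 mutant grown at permissive 25 °C to find synthetic lethal compounds; 0% = DMSO yeast wells and 100% = medium wells without yeast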
* = called active by the depositor; . = not tested or not shown.

SMILES	NLRP3 yeast inh	TIM10 inh	tim10-1 inh	tim23-1 inh	PfHsp90 yeast 2	NALP1 inh	tim10-1 confirm
COc1cccc(/C=N/n2c(C3CCCCC3)n[nH]c2=S)c1O	23	36	48*	47	16	1	33*
Fc1ccccc1N=C1NN=C(c2ccccc2)CS1	24	-4	18	20	.	-2	.
NNc1nc2sc3c(c2c(=O)n1Cc1ccccc1)CCC3	23	18	54*	24	-2	.	22
Fc1cccc(-c2cc3nc4c(c(NCc5ccco5)n3n2)CCCC4)c1	32	27	50*	50	-2	11	35*
O=C1C=C(c2cc3ccccc3o2)C[C@@H](c2ccc(F)cc2)C1	3	8	13	25	-19	.	.
CCN(CC)S(=O)(=O)c1ccc(C(=O)NC2=C(C(=O)OC)SCC2)cc1	-21	23	42*	26	-46	12	31
COc1ccc(CNC(=O)c2nc(S(=O)(=O)Cc3ccccc3)ncc2Cl)cc1	-8	29	59*	42	9	3	31*
COc1ccc(NC(=S)Nc2cc(C)[nH]n2)cc1Cl	6	-3	16	-12	13	.	.
OCC1(Cc2ccccc2)CCN(Cc2cnc(-c3ccc(Cl)cc3)nc2)CC1	16	35	47*	20	18	4	19
COc1ccc(CCn2c(-c3ccco3)nc3nc4ccccc4nc32)cc1	9	28	41*	18	-40	0	12
O=C(NCC1CCCN1S(=O)(=O)c1cccs1)c1ccc(Cl)cc1 (centres undefined)	17	-33	22	3	18	.	.
COc1ccc(S(=O)(=O)/N=C2/C=CC(=O)C(C)=C2C)cc1	-29	4	1	-42	-27	12	.
NCC(=O)NCC(=O)NC[C@H]1O[C@@H](n2cnc3c(N)ncnc32)[C@H](O)[C@@H]1O	.	-13	7	33	2	.	.
CCC(C(=O)N1CCN(c2ccccc2OC)CC1)c1ccccc1 (centres undefined)	2	2	42*	26	0	29	13
COc1ccccc1N1CCN(S(=O)(=O)c2ccc3c(c2)NC(=O)C(C)S3)CC1 (centres undefined)	9	13	43*	46	-37	8	6
COc1ccc(C)cc1NC(=O)c1ccc2c(=O)n3c(nc2c1)CCCCC3	14	-2	41*	36	7	10	6
CSc1ccc(C2NN=C(c3ccccc3)S2)cc1 (centres undefined)	42	10	6	8	3	.	.
CC(=O)Oc1ccc(/C=C2/Oc3ccccc3C2=O)cc1	5	26	44*	40	-13	21	8
OCCN1CCN(CCCN2c3ccccc3Sc3ccc(C(F)(F)F)cc32)CC1	35	20	42*	6	11	31	30*
COc1c(OC(C)=O)ccc(/C=C/c2ccc3cccc(OC)c3n2)c1[N+](=O)[O-]	17	13	41*	43	-7	24	28
C[C@H](NC(=O)N1CCn2c1nc1ccccc12)C(=O)NCC1CCCO1 (some centres undefined)	4	11	7	-10	5	13	.
CC1CCCCC1NC(=O)NC(=O)CCl (centres undefined)	-33	15	46*	41	-6	4	31
COc1ccccc1OCC(=O)NNC(=O)Nc1ccccc1	-8	7	-11	3	-9	.	.
CCN(CC)S(=O)(=O)c1ccc(/C=C/C(=O)NC2CCCCC2)cc1	6	20	44*	32	-1	17	28
FC(F)(F)c1ccc(N2CCOCC2)c(Nc2nc3ccccc3n3cnnc23)c1	-18	20	54*	-51	-55	22	59*
Cc1nc(NCc2ccccn2)c2ccccc2n1	4	-14	-15	3	-3	1	.
